For part of these data: Potency and affinity values are given separately.

What all share (parameters): scale not given: direction of the effect not stated beside the values
The target in assay [1] is Protein translocase subunit SecA (Escherichia coli (strain K12)) (UniProt P10408). The experiment in a line: Assay to Identify E. coli SecA ATPase Inhibitors. The class given is functional. To be noted: 30 µM.
Assay [2] has as its target T1, Ubiquitin-activating enzyme e1, putative (Leishmania donovani (strain BPK282A1)) (UniProt E9BSI1).
T1 sequence (whole entry): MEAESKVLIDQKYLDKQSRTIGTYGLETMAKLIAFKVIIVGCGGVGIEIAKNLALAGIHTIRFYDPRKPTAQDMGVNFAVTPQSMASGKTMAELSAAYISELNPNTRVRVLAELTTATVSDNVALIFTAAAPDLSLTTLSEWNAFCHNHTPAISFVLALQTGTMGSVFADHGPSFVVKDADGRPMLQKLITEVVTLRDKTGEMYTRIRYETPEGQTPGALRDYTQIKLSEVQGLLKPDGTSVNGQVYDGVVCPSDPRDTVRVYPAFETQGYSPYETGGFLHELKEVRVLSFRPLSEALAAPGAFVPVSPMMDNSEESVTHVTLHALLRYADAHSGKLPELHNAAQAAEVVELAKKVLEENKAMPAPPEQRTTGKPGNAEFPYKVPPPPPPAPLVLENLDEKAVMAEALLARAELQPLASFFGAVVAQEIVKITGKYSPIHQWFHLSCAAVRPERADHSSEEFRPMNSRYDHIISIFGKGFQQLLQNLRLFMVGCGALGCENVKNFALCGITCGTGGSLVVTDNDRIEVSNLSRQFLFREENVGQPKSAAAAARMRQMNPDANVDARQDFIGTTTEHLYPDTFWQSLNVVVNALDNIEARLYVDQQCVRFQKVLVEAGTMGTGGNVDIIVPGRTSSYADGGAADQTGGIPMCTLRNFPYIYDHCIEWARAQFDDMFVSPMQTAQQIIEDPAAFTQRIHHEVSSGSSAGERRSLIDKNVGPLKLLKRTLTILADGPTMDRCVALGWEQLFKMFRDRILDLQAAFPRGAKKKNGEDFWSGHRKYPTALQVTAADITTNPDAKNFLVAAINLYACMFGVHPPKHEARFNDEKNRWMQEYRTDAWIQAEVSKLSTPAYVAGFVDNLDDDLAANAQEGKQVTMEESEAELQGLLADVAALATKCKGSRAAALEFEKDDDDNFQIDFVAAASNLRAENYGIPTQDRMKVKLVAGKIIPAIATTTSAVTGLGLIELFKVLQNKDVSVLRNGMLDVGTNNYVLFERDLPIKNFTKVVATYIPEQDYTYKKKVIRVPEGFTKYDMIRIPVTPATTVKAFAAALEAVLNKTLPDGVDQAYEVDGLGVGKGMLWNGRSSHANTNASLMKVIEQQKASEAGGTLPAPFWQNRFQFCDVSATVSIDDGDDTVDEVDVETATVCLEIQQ
The experiment in a line: Leishmania donovani Ubiquitin Activating Enzyme (LdE1). To be noted: 30 µM. Format: functional.

For assay [3], the target named is Sialic acid-binding Ig-like lectin 9 (Homo sapiens) (UniProt Q9Y336). In words: Hs-Siglec9 ALPHAscreen SOP 20170721. To be noted: 10 µM.
Chain of Sialic acid-binding Ig-like lectin 9 (Homo sapiens) (Q9Y336 whole entry): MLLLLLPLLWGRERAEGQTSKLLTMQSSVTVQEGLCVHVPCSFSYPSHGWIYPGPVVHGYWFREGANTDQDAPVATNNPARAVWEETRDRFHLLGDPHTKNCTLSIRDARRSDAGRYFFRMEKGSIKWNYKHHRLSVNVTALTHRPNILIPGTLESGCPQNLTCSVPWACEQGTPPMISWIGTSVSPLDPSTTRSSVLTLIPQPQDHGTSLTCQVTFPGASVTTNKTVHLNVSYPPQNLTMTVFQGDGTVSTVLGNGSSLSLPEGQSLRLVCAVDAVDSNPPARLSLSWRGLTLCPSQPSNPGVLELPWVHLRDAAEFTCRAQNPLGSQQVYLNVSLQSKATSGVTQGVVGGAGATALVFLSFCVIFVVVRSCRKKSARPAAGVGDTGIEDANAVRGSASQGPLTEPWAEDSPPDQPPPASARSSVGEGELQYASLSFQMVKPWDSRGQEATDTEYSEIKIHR
Another assay concerns Trypanosoma cruzi. The experiment in a line: Trypanosoma cruzi phosphomannomutase and mannose-1-phosphate guanylyltransferase assay. The class given is functional. To be noted: 10 µM.
Assay [4] concerns the target T2, Arginase-2, mitochondrial (Homo sapiens) (UniProt P78540).
T2 sequence (whole entry): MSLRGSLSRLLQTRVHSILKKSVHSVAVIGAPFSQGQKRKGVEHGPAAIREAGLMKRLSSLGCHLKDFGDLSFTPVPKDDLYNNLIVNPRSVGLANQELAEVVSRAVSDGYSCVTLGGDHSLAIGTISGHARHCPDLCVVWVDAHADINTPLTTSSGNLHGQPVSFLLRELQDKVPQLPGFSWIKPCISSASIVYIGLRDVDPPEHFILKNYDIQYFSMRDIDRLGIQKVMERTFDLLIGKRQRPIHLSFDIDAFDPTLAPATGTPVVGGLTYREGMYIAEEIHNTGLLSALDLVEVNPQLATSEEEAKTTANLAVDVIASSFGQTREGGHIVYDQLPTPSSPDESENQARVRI
In words: in vitro enzyme assay to detect the production of urea directly proportional to the activity of Arginase II. Also: in the data most compounds retested in dose-response had high values. To be noted: 33.3 µM. The class given is functional.

For assay [5], the target named is T3, Proteasome subunit beta (Trypanosoma cruzi) (UniProt O96673).
T3 sequence (whole entry): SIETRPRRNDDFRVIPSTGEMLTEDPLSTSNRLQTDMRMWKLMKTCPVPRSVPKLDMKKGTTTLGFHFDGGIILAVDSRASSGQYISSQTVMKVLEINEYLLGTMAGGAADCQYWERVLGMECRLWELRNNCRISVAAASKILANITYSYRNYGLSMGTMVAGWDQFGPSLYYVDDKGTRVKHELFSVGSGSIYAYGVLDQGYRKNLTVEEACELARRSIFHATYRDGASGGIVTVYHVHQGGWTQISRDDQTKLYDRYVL
The experiment in a line: Trypanosoma cruzi proteasome chymotrypsin-like activity (TcProtChymo) assay. Also: in the data most compounds retested in dose-response had high values. Format: functional. To be noted: 9.37 µM.

The species entered for the next assay is Homo sapiens. The experiment in a line: To identify inhibition of the IFN signalling (Jak-Stat) pathway via expression of an eGFP reporter gene under the control of an IFN-stimulated response element (ISRE) containing MxA promoter. The class given is functional. To be noted: 30 µM. On the technique in general: A reporter such as luciferase makes a cellular process visible.

Assay [6] has as its target T4, Tyrosyl-tRNA synthetase, putative (Trypanosoma cruzi (strain CL Brener)) (UniProt Q4DSP6).
T4 sequence (whole entry): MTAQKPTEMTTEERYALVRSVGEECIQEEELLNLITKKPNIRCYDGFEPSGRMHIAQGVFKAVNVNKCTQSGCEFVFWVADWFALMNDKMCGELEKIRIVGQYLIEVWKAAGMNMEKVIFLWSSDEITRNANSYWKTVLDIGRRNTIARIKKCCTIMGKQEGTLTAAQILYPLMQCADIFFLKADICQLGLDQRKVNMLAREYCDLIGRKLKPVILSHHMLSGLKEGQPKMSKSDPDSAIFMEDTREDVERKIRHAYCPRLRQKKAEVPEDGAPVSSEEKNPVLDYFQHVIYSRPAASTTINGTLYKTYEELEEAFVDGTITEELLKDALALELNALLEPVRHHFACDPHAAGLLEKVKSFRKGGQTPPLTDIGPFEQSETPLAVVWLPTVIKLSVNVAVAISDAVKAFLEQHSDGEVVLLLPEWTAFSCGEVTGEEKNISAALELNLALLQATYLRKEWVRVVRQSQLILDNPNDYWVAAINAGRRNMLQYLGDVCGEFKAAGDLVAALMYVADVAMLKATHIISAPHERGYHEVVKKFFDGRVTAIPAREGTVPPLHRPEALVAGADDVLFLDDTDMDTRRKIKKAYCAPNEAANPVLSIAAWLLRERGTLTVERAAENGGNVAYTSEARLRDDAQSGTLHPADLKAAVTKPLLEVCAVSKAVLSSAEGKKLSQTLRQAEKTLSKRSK
In words: Trypanosoma cruzi tyrosyl tRNA synthetase (TcYRS) _High Tyrosine SOP. Also: in the data most compounds retested in dose-response had high values. To be noted: 30 µM. The class given is functional.

Assay [7] concerns the target T4, Tyrosyl-tRNA synthetase, putative (Trypanosoma cruzi (strain CL Brener)). The experiment in a line: Trypanosoma cruzi tyrosyl tRNA synthetase (TcYRS) SOP. Format: functional. To be noted: 30 µM.
Assay [8] has as its target Chromo domain-containing protein 1 (Saccharomyces cerevisiae (strain ATCC 204508 / S288c) (Baker's yeast)) (UniProt P32657). The experiment in a line: ScCHD-1 Enzyme Inhibition Assay. Also: in the data most compounds retested in dose-response had high values. The class given is functional. To be noted: 30 µM.

Chain of Chromo domain-containing protein 1 (Saccharomyces cerevisiae (strain ATCC 204508 / S288c) (Baker's yeast)) (P32657 whole entry, the tested form may be a part): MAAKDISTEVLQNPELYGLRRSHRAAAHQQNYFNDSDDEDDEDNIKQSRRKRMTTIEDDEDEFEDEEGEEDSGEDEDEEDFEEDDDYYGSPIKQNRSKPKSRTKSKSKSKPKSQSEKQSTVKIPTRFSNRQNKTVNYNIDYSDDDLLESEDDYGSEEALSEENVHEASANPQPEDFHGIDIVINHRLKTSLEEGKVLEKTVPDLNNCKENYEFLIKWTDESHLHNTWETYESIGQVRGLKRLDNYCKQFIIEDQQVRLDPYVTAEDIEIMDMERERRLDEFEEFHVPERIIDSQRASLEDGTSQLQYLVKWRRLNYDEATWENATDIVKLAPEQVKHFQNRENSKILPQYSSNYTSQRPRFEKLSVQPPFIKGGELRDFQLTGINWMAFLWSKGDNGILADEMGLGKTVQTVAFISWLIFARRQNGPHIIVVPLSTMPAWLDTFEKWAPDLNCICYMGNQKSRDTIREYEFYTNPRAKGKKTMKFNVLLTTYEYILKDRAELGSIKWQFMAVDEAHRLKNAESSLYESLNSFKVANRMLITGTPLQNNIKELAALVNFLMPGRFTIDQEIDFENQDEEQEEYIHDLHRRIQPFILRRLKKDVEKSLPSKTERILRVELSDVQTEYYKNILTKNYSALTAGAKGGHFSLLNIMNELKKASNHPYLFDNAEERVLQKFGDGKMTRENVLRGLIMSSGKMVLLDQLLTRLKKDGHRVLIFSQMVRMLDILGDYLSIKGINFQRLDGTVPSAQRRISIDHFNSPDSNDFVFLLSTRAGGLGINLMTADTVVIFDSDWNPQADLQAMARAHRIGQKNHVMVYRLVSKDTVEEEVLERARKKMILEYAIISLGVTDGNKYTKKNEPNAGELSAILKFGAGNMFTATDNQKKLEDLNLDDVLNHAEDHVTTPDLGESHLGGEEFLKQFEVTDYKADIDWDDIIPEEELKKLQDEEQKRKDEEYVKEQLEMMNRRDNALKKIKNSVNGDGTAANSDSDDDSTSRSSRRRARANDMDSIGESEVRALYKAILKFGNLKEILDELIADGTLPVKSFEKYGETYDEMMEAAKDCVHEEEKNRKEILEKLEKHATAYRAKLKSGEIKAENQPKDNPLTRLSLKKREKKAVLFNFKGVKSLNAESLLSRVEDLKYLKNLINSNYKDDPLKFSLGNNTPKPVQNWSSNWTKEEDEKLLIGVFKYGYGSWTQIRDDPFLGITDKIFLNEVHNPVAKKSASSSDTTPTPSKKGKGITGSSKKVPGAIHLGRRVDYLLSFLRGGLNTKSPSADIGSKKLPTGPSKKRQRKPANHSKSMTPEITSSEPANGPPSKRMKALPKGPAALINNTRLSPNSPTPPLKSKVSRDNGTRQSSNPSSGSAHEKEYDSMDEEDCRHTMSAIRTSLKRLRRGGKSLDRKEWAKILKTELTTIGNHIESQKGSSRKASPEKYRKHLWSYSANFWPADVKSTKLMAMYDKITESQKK
Chain of Protein translocase subunit SecA (Escherichia coli (strain K12)) (P10408 whole entry): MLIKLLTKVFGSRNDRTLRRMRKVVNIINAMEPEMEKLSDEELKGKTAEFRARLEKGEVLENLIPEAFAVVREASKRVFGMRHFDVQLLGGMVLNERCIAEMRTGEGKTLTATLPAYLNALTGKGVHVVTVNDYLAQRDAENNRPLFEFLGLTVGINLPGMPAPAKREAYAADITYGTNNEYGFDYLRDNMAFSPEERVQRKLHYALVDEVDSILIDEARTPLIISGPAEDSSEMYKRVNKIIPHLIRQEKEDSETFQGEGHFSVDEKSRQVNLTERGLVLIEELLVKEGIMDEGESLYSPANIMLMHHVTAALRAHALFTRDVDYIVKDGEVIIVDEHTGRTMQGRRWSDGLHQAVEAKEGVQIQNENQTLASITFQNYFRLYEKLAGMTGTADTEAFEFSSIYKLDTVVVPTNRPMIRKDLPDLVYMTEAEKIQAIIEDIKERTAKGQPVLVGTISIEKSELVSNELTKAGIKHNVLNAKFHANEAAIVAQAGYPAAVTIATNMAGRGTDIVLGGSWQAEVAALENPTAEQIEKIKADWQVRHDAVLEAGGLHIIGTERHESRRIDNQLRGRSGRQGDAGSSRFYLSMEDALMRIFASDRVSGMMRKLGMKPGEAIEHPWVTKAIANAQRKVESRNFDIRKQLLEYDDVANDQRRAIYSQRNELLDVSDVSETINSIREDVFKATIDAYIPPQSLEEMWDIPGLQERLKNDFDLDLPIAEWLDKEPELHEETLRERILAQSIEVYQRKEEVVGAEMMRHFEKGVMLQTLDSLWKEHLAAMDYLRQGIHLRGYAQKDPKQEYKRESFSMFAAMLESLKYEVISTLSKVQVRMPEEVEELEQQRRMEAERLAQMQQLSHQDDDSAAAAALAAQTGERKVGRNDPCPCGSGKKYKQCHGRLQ

As to `CN(C)C(=O)CN1C(=O)CCC12CCN(Cc1ccc(F)cc1)CC2`, the Percent Effect was -1.87% in assay [1]; 22.1% in assay [2]; -5.35% in assay [3]; 0.188% with Trypanosoma cruzi; 3.2% in [4]; 18.1% in [5]. Further, the Percent Effect is 14% in the assay filed under Homo sapiens, 9.66% in [6], 15% in [7] and -11.4% in assay [8].

As to `CN(C)CC1CN(Cc2ccsc2)Cc2nccn2C1` (stereo not given), the Percent Effect was -3.4% in assay [1]; 6.49% in assay [2]; -4.24% in [3]; -1.85% in the assay on Trypanosoma cruzi; 3.24% in [4]; 18.4% in assay [5]. Besides, the Percent Effect was -9.26% in the assay listed under Homo sapiens, 8.95% in assay [6], 12.8% in assay [7] and 6.09% in [8].

Consider `CCn1ccnc1CNCC1CCCN1c1cccnn1` (stereo not given), for which the Percent Effect in assay [1] was -4.44%; in [2] it was 2.67%; in assay [3], 5.47%; in the assay with Trypanosoma cruzi it was 0.803%; in [4], 0.444%; in assay [5] it was 1.78%. Also, the Percent Effect in the assay listed under Homo sapiens is 9.51%; in assay [6] it was 6.84%; in [7] it was 12.8%; in assay [8], -8.32%.

Consider `Cc1ccc(-c2cc(CN3CCCC(Cn4cncn4)C3)on2)cc1` (stereo not given), for which the Percent Effect was -6.67% in assay [1]; 7.79% in assay [2]; -2.07% in [3]; -1.68% with Trypanosoma cruzi; 1.84% in assay [4]; 4.39% in [5]. The Percent Effect in the assay filed under Homo sapiens is 28%; in assay [6] it was 0%; in assay [7], 4.71%; in [8], -3.73%.

For `O=C(CO)N1CCc2onc(Cn3cccn3)c2C1`, the Percent Effect in assay [1] is -5.41%; in assay [2] it was 3.9%; in assay [3] it was 3.29%; in the assay on Trypanosoma cruzi, 1.27%; in assay [4], -1.62%; in assay [5], 7.5%. Also, the Percent Effect in the assay listed under Homo sapiens is -4.61%; in assay [6], 2.63%; in assay [7] it was 5.13%; in assay [8], 0.404%.

For the compound `CC(C)c1nn(C)c(N2CCOCC2)c1CNCC(=O)N(C)C`, the Percent Effect in [1] is -2.05%; in assay [2], 12.8%; in assay [3], -8.89%; in the assay on Trypanosoma cruzi it was 1.22%; in assay [4], 3.69%; in assay [5], 10.5%. For the same compound, the Percent Effect in the assay filed under Homo sapiens was -5.7%; in assay [6], 7.18%; in [7] it was 22.9%; in assay [8], -5.02%.

Turning to `O=C1CCC2(CCCN(CCc3ccccc3)C2)N1Cc1cccnc1` (stereo not given), the Percent Effect in [1] was -0.897%; in [2], 22.1%; in assay [3], -2.1%; in the assay on Trypanosoma cruzi, -2.44%; in assay [4], 2.28%; in [5], 18.8%. For the same compound, the Percent Effect in the assay filed under Homo sapiens was 4.75%; in assay [6], 12.6%; in assay [7], 10%; in assay [8], -8.73%.

Consider `O=C(CCC1CCN(Cc2ncc[nH]2)CC1)Nc1ccccc1Cl`, for which the Percent Effect was -2.38% in assay [1]; -5.41% in [2]; -2.45% in [3]; -0.291% with Trypanosoma cruzi; -2.45% in [4]; 8.56% in [5]. The Percent Effect was 0.831% in the assay listed under Homo sapiens, -0.532% in assay [6], 0% in [7] and 4.74% in assay [8].

Regarding `Cc1ccc(S(=O)(=O)N2CCOc3ccccc32)cc1C(N)=O`, the Percent Effect in assay [1] was -0.964%; in assay [2], 10.3%; in [3], -14.2%; in the assay with Trypanosoma cruzi, -4.79%; in assay [4] it was -2.87%; in [5], 10.5%. Also, the Percent Effect in the assay listed under Homo sapiens amounted to 34.9%; in assay [6] it was 0.478%; in [7], 8.43%; in assay [8] it was 17.3%.

Consider `c1ccc(OCc2nnc3n2CCN(CC2CCOCC2)C3)nc1`, for which the Percent Effect in assay [1] was -2.49%; in [2], 1.3%; in [3] it was -1.26%; in the assay on Trypanosoma cruzi, -1.07%; in assay [4] it was -2.43%; in assay [5] it was -0.0883%. Moreover, the Percent Effect was -3.47% in the assay listed under Homo sapiens, 0.526% in assay [6], -89.7% in assay [7] and -2.56% in [8].

For the compound `CN(Cc1cccc(F)c1)C(=O)CN1CCOC(Cn2cccn2)C1` (stereo not given), the Percent Effect amounted to 0.367% in [1]; 0% in assay [2]; 7.99% in [3]; 0.933% in the assay on Trypanosoma cruzi; 0.615% in assay [4]; 3.86% in [5]. In addition, the Percent Effect in the assay listed under Homo sapiens is 8.18%; in assay [6] it was 3.92%; in assay [7], 9.41%; in assay [8], -0.994%.

Turning to `Cc1ccc(OCCC(=O)N2CCN(c3cnccn3)CC2)cc1C`, the Percent Effect in assay [1] was 1.26%; in assay [2], 13%; in [3], -2.1%; in the assay on Trypanosoma cruzi it was -5.78%; in [4], 3.48%; in [5], 14.9%. Moreover, the Percent Effect in the assay listed under Homo sapiens is 16.1%; in [6], 6.86%; in assay [7], 18.8%; in assay [8] it was -6.5%.

The record behind these values is ChEMBL document CHEMBL3988442, “University of Dundee, Small-Polar-MMV Screening Library” (2021).
